Experimental data reported in the supplement of paper PMC11624193, “Coupling cellular drug-target engagement to downstream pharmacology with CeTEAM” (Nature Communications, 2024).
Unmarked numbers belong to inactive results.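 The calls were made as follows: active = log2 fold change beyond 2 SD from the library mean after excluding viability outliers; inactive = within 2 SD.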

Target: PARP1 L713F-nLuc biosensor (HCT116) (UniProt P09874)
Assay: PARP1 L713F-nLuc/akaLuc ratio relative to DMSO control (biosensor stabilization) (fold change); higher = more PARP1 biosensor stabilization (target engagement / stabilizer), active = hit call of the paper
Settings: stock concentration (mM; final µM = stock mM x 1): 10; 24 h

Chain of PARP1 L713F-nLuc biosensor (HCT116) (P09874 whole entry L713F, looked up): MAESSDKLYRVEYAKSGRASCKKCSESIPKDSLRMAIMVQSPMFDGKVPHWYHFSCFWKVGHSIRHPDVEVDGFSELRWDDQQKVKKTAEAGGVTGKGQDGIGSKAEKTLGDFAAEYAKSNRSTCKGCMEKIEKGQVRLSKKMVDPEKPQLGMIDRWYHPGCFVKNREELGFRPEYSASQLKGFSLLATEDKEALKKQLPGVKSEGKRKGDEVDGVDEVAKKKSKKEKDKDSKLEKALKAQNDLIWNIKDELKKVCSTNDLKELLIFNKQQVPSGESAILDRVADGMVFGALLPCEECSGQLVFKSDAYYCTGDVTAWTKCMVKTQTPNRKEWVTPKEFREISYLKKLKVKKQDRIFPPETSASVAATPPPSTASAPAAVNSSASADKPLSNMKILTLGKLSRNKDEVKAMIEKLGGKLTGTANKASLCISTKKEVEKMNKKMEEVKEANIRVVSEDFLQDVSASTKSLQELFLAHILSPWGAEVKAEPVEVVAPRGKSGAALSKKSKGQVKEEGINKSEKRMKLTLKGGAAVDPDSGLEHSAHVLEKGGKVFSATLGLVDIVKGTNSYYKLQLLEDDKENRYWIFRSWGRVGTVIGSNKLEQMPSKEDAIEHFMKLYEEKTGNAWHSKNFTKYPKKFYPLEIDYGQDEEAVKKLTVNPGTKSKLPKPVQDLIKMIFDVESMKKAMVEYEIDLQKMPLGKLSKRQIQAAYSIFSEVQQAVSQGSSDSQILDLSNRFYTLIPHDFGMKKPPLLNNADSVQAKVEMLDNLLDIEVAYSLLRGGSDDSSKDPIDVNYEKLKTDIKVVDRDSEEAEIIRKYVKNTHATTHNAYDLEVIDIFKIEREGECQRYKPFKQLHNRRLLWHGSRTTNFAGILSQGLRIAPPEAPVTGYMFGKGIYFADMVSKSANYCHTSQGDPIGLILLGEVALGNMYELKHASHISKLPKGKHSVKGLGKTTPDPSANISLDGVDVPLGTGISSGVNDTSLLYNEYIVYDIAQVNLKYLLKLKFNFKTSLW

| SMILES | PARP1 L713F-nLuc/akaLuc ratio |
| --- | --- |
| Nc1ncc(-c2cccc(N3CCNCC3)c2)cc1C(=O)Nc1ccncc1 [PKC-iota inhibitor 1] | 1.02 |
| CNC(=O)c1ccc(C)c(-n2c(C)cc(OCc3ccc(F)cc3F)c(Br)c2=O)c1 | 0.728 |
| Cc1cc(Nc2cc(N3CCN(C)CC3)nc(Sc3ccc(NC(=O)C4CC4)cc3)n2)n[nH]1 [Tozasertib] | 0.774 |
| Cc1cc(C)cc(Oc2ccc(CNC(=O)[C@H](C)N)cc2C)c1 | 1.24 |
| CC(C)(O)[C@H]1CC[C@H](Nc2ccc3ncc(-c4cccc(C(F)(F)F)c4)n3n2)CC1 | 0.732 |
